In all, about 88,000 compounds went through this assay and about 260 (0.3%) were called active. The full list was thinned out, with actives kept by preference. A number with no mark means an inactive call.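 Rule for the calls: active = compounds that reduce the energy-transfer binding signal between the protein and its labelled peptide by more than half; inactive = the rest.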

In the assay the target is Mothers against decapentaplegic homolog 3 (Homo sapiens) (UniProt P84022). Briefly: Smad3/FoxH1 peptide binding inhibitors, primary screen, biochemical, TR-FRET (AID 630).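 Note: 0% = Smad3 plus labelled peptide maximal FRET and 100% = peptide-only background.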 The note with it: TR-FRET Smad3/Dy647-FoxH1 peptide binding, europium anti-His; at 25 µM; hits give high values. (In general: Time-resolved FRET reads energy transfer from a long-lived donor to a nearby acceptor.)
Chain of Mothers against decapentaplegic homolog 3 (Homo sapiens) (P84022 whole entry, looked up): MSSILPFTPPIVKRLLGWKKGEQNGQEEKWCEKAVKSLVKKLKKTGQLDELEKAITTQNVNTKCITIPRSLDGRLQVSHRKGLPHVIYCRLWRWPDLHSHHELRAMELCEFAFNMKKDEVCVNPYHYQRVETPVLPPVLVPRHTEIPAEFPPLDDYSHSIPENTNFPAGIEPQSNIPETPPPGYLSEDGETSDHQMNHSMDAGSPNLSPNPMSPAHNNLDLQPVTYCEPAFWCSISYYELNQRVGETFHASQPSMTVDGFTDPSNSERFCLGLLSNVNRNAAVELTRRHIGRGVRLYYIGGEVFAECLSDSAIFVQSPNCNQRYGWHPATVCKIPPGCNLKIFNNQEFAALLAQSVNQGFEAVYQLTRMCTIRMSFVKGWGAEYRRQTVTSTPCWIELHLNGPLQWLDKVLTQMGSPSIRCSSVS
The term inhibition denotes the change of the read-out against control, counted positive when it falls. `Cc1ccc(S(=O)(=O)O[C@H]2CN3CCC2CC3)cc1`: the inhibition is 67.3% (active).

Take `O=C1C[C@@H]2OCC=C3CN4CC[C@]56c7ccccc7N1[C@H]5[C@H]2[C@H]3C[C@H]46` (tested in a mixture with another compound): the inhibition is -5.82%.

In the case of `C=C[C@@H]1CN2CC[C@H]1C[C@@H]2[C@H](O)c1ccnc2ccccc12`, the inhibition is -9.04%.

Take `c1cc2c(cc1CCNC1CCCCCC1)OCO2`: the inhibition was -10.4%.

On to `CC[C@@](O)(C(=O)O)c1cc2n(c(=O)c1CO)Cc1cc3ccccc3nc1-2`, for which the inhibition is -1.51%.
